Sampled rows, rich in hits. Any-hit rate of the full collection: about 2.4%.
D2 ag-1: HTS Assay for Allosteric Agonists of the Human D2 Dopamine Receptor: Primary Screen for Agonists; hit rate 0.53% among 340,000; activation, % at 2 µM; AID 485358, 2010; HEK293 T-REx D2 cells, calcium flux agonist mode; D(2) dopamine receptor (Homo sapiens), P14416;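 active = activation over 3 SD above normal in the single-dose calcium agonist read, cut at about 30% in these data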
Target sequence (P14416 whole entry, looked up): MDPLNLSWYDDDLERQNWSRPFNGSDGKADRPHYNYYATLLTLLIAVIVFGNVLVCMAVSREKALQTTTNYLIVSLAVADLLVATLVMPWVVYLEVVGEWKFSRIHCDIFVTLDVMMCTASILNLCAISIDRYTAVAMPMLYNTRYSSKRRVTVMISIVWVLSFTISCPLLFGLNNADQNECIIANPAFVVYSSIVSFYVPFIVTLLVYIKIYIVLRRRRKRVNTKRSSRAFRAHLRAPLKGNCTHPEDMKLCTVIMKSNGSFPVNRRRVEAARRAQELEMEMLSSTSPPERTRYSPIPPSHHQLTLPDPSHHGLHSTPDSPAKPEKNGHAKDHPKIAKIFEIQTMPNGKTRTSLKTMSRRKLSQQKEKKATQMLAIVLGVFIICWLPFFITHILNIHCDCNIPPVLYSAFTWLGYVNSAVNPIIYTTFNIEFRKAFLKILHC
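Calcium-flux readout, 1 cycle/sec over 180 s following compound pin transfer, in inducible HEK293 Trex D2 cells (force-coupled); dopamine controls included. Positive calcium responses during this window marked compounds as potential agonists.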
D2 PAM-1: HTS Assay for Positive Allosteric Modulators of the Human D2 Dopamine Receptor: Primary Screen for Potentiators | D(2) dopamine receptor (Homo sapiens), P14416 | HEK293 T-REx D2, calcium flux, EC20 dopamine potentiation | potentiation, % at 10 µM | hit rate 0.34% among 340,000 | AID 485347, 2010;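 active = potentiation over 3 SD above the plate norm, cut at about 30% in these data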
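Calcium flux readout, no-wash dye, 1 read/s. Inducible HEK293 Trex D2 line, overnight 30 C. Compound alone 180 s (agonist flags), then EC20 dopamine, another 180 s to score potentiation.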
D2 PAM-2: Beta-Arrestin HTS for Positive Allosteric Modulators of the Human D2 Dopamine Receptor: Potentiators | D(2) dopamine receptor (Homo sapiens), P14416 | DiscoveRx D2 beta-arrestin cells, luminescence, 90 min; 100% = 57 uM dopamine signal | potentiation, % (test concentration not listed) | hit rate 0.23% among 360,000; in the data active = potentiation above about 50%; inconclusive = mostly about 30% to 49%
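D2 cells co-treated with compound plus 50 nM dopamine (EC20) for 90 min at 37 deg C to detect potentiation. Beta-arrestin recruitment was read as enzyme-fragment luminescence after 1 h at ambient temperature. Full response was set by 57 uM dopamine.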
D2 antag: HTS Assay for Allosteric Antagonists of the Human D2 Dopamine Receptor: Primary Screen for Antagonists; D(2) dopamine receptor (Homo sapiens), P14416; HEK293 TREx D2 cells, calcium flux, dopamine EC80; inhibition, % at 10 µM; hit rate 2% among 340,000; in the data active = inhibition above about 30%; inactive = below that, where a call was filed
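Measurement of antagonist activity uses fluorescent calcium dye in inducible HEK293 T-REx D2 cells: 10 s baseline, compound addition with 180 s read, EC80 dopamine addition with a further 180 s read.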
D2 ag-2: Beta-Arrestin HTS for Positive Allosteric Modulators of the Human D2 Dopamine Receptor: Agonists | D(2) dopamine receptor (Homo sapiens), P14416 | DiscoveRx PathHunter D2 beta-arrestin, luminescence, 90 min; 100% = 57 uM dopamine signal | activation, % (no concentration beside the values) | hit rate 0.084% among 360,000; in the data active = activation above about 40%; inconclusive = between about 15% and that limit
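DiscoveRx PathHunter D2 beta-arrestin cells (2,100/well) attached overnight, then compound-stimulated 90 min at 37 C in HBSS/10 mM HEPES/0.1% Tween-20 buffer; beta-galactosidase complementation read by luminescence after 1 h at ambient temperature. Dopamine 57 uM final (EC100) as control.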
Numbers stand for hits; . = inactive; ? = inconclusive; / = no result given.

SMILES	D2 ag-1	D2 PAM-1	D2 PAM-2	D2 antag	D2 ag-2
CCC(=O)c1ccccc1OCCN1CCN(Cc2ccccc2)CC1	.	.	.	110	.
Cc1ccc(NC(=O)C2CC(=O)NC(N3CCc4ccccc43)=N2)cc1 (stereo not drawn)	.	.	.	43.7	.
C=CCN(CC=C)CC(O)CN(c1cc([N+](=O)[O-])ccc1OC)S(=O)(=O)c1ccccc1 (stereo not drawn)	.	.	.	66.1	.
CC1Cc2cc(S(=O)(=O)NCc3ccccc3Cl)ccc2N1C(=O)C1CCC1 (stereo not drawn)	.	/	/	/	/
Cc1cc(-c2ccccc2)nc2cc(C(=O)NCc3ccco3)nn12	.	36	.	.	.
CC(C)(C)OC(=O)NCCCCCNC(=O)c1nc[nH]c1C(=O)NCC(=O)OCc1ccccc1	/	/	52.0	/	?
C=CCc1ccc(OCCOCCOc2ccc(C)cc2[N+](=O)[O-])c(OC)c1	.	.	.	.	.
COC(=O)c1cc(NC(=O)Cc2cc(OC)c(OC)c(OC)c2)cc(C(=O)OC)c1	.	.	.	40	.
NC(=O)c1ccc(NC(=O)CN2CCOCC2)cc1	.	.	.	.	.
O=C(Nc1cccc(Cl)c1)c1cc(S(=O)(=O)N2CCOCC2)cs1	.	.	.	34.8	.
C/C(CC(=O)Nc1ccccn1)=N\NC(=O)c1ccccc1O	.	.	.	47	.
Cn1cccc1-c1cc(C(=O)N/N=C/c2ccccc2Cl)[nH]n1	.	.	.	88	.
O=C1c2ccccc2NC(c2ccccc2)N1NS(=O)(=O)c1ccccc1 (stereo not drawn)	.	.	.	.	.
CC(=O)Nc1ccc(OC(=O)c2ccc(Cl)cc2)cc1	.	.	.	33	.
O=C(NC1CCN(Cc2ccccc2)CC1)c1cccc(S(=O)(=O)Nc2ccc(F)cc2)c1	.	.	.	45	.
Cc1cc(C)n2nc(C(=O)OCC(=O)Nc3ccc(C)c(F)c3)nc2n1	/	/	.	/	.
COc1ccc(-c2cc(C(=O)Oc3ccc(Br)cc3)c3ccccc3n2)cc1	/	.	/	/	/
C1CCC(NC2=NCCO2)CC1	/	/	.	/	.
CN(CC(=O)NCCc1ccccc1)S(=O)(=O)c1cccs1	.	.	.	.	.
CC1(C)C(c2cccs2)=[N+]([O-])C2(CCCCC/C2=N\O)N1O (stereo not drawn)	.	.	?	.	.
CCCNC(=O)Nc1ccc2c(c1)N(C)C(=O)c1ccccc1S2	.	.	.	.	.
Cc1cccc(NC(=S)NC2CC3CCC(C2)N3Cc2ccco2)c1C (stereo not drawn)	.	.	.	36.1	.
COc1ccccc1-c1nnc(C2CCN(C(=O)c3cccc(Cl)c3)CC2)o1	.	.	/	/	/
O=[N+]([O-])c1nn(-c2cccc(Cl)c2)n(O)c1=NCc1cccnc1	.	.	59.0	.	?
CN1C(=O)Cc2cc(S(=O)(=O)CCC(=O)N3CCN(c4ccc(Cl)cc4)CC3)ccc21	.	.	/	/	/
SMILES	D2 ag-1	D2 PAM-1	D2 PAM-2	D2 antag	D2 ag-2
CCOC(=O)C1CCN(CC(=O)Nc2c(C(=O)OC)[nH]c3ccccc23)CC1	35.2	.	/	48.8	/
COc1ccc(OC)c(NC(=O)CN2C(=O)CC(C)Sc3ccccc32)c1 (stereo not drawn)	.	.	/	/	/
Cc1cc(C)cc(NC(=O)N2CCC(C(N)=O)(N3CCCCC3)CC2)c1	.	.	/	/	/
CCNC(=O)C1(C)CCCN(C(=O)c2sc(-c3ccccc3)nc2C)C1 (stereo not drawn)	/	/	.	/	.
COc1cccc(NS(=O)(=O)c2ccc(Br)s2)c1	.	.	.	34	.
O=C(OCC(O)C1OC(c2ccccc2)OC(COC(=O)c2ccccc2)C1O)c1ccccc1 (stereo not drawn)	/	/	.	/	.
CCC(=O)N1CCN=C1SCc1ccc(Cl)cc1	.	30	.	.	.
Cc1ccccc1OCC(=O)Nc1sc2c(c1C(=O)OC(C)C)CCCC2	.	.	/	/	/
CC(Sc1nc2ccccc2c(=O)n1CCc1ccc(S(N)(=O)=O)cc1)C(=O)NC(N)=O (stereo not drawn)	.	39.7	.	.	.
Cn1cnnc1SCC(=O)Nc1nc(-c2ccccc2)cs1	.	.	.	56	.
Cc1ccc(Cl)cc1NC(=O)C(=O)NCCc1sc(-c2ccc(F)cc2)nc1C	/	.	/	/	/
Cc1cc2ccccc2n1CCNC(=O)COc1ccccc1	.	.	.	39.0	.
O=C(NC1CCCC1)C(c1ccc(F)cc1)N(C(=O)Cc1cccs1)c1ccc2c(c1)OCCO2 (stereo not drawn)	.	.	.	.	.
CCOC(=O)C1C(=O)NC(C(=O)OCC)(C(=O)OCC)C1CC (stereo not drawn)	/	/	.	/	.
COc1ccccc1CCNC(=O)C(=O)NCC1OCCN1S(=O)(=O)c1ccc(Cl)cc1 (stereo not drawn)	.	.	.	36	.
COc1ccc(C(c2c(O)cc(C)n(Cc3ccco3)c2=O)N2CCN(c3ccccc3)CC2)cc1 (stereo not drawn)	.	.	/	/	/
Cc1cccc(N2CCN(CC(O)COc3ccc(Cl)cc3)CC2)c1 (stereo not drawn)	.	.	.	58	.
CCc1ccc(NC(=S)NC2CC3CCCC(C2)N3Cc2cccs2)cc1 (stereo not drawn)	.	.	.	64.5	.
O=C(COC(=O)c1cc[n+]([O-])cc1)Nc1ccc(Br)cc1	.	.	.	.	.
CC1CCc2sc(C(=O)NC3CCN(Cc4ccccc4)CC3)cc2C1 (stereo not drawn)	.	.	.	83	.
CCc1ccc(C2c3c(-c4cc(C)ccc4O)n[nH]c3C(=O)N2Cc2cccnc2)cc1 (stereo not drawn)	.	.	/	/	/
COc1ccc([N+](=O)[O-])cc1/C=N/NC(=O)/C(=C\c1cccs1)NC(=O)c1ccccc1	.	.	.	43	.
CCCS(=O)(=O)c1ncc(Cl)c(C(=O)N(Cc2ccccc2)Cc2ccco2)n1	.	.	/	/	/
OC(COc1ccc2cc(Br)ccc2c1)CN1CCN(c2ccccn2)CC1 (stereo not drawn)	.	.	?	.	41
CCOC(=O)CC1C(=O)NCCN1c1nc2c(C)cccn2c(=O)c1/C=C1\SC(=S)N(CC(C)C)C1=O (stereo not drawn)	33	.	/	.	/
Cc1cccc(Cc2c(C)nc3nc(SCC(=O)O)nn3c2C)c1	.	47	.	.	.
CCC(=O)Nc1ccc2c(c1)nc(CCN1CCC(C)CC1)n2C	.	.	.	.	.
O=C(Nc1ncc(S(=O)(=O)c2ccc([N+](=O)[O-])cc2)s1)c1cccc2ccccc12	.	.	62.0	.	.
O=C(Nc1nc2n(n1)C(c1ccc(Cl)cc1)C=C(c1ccccc1)N2)c1ccco1 (stereo not drawn)	.	.	/	/	/
COc1cccc(C(=O)NC2CC3CCCC(C2)N3Cc2ccc(F)cc2)c1 (stereo not drawn)	/	/	.	/	.

High-throughput results: PubChem, National Center for Advancing Translational Sciences (NCATS)
